Source: PubChem (National Center for Advancing Translational Sciences (NCATS))
Compounds with a hit are over-represented: about 4.1% of the library has one in this group of screens.
AmpC inh detg – inhibitors of E. coli AmpC beta-lactamase with detergent | 370,000 compounds, 0.041% hits | AmpC hydrolysis of nitrocefin, absorbance 480 nm, 0.01% Triton | Potency, µM (series often up to 114 µM), inactives show at the top dose activity change, negative = inhibition, actives largely listed as inhibitors | P00811 | AID 485294;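 also: 0% = no-compound wells and -100% = no-enzyme wells; nearly all actives have a fitted effect of over 25% in size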
Target sequence (P00811 whole entry, looked up): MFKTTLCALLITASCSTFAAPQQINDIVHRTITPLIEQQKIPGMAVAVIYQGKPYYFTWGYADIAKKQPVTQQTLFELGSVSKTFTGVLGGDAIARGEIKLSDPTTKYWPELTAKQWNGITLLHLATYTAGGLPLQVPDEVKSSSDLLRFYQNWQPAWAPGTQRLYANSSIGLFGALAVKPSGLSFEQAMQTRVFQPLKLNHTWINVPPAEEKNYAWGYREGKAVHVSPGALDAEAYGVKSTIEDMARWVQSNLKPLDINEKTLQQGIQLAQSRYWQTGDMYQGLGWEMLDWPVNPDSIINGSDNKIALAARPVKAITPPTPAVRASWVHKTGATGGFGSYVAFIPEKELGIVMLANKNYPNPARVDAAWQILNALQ
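20 mM phosphate pH 7.0 + 0.01% (detergent screen) or 0.0001% Triton X-100; 5.3 nM AmpC reagent; cpd preinc 15 min RT; nitrocefin (800 uM stock) to start; A480 q20 s × 4 min; Activity was normalised to no-enzyme and no-compound control wells.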
FMDV inh – antivirals against foot and mouth disease virus. FMDV antiviral cell-based qHTS. Potency, µM (top dose mostly 57.9 µM), without a hit: top-dose activity change, negative = inhibition, hits mostly inhibitors. 410,000 compounds, 1.2% hits. AID 1159524; calls by dose curve; tested in HEK293T cells; also: read-out not given here; nearly all actives have a fitted effect of over 45% in size
Sm TGR inh – inhibitors of Schistosoma mansoni thioredoxin glutathione reductase. purified TGR, DTNB reduction, TNB absorbance 405 nm. Potency, µM (titrated, usually from 114 µM), for the others: at the highest dose activity change, negative = inhibition, actives largely listed as inhibitors. 360,000 compounds, 3% hits. Q962Y6; also: nearly all actives have a fitted effect of over 60% in size
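First, TGR (20 nM dispensed) and NADPH were mixed with compound. Second, a 15 min room-temperature incubation followed. Third, further NADPH and then DTNB were added to start the reaction. Finally, TNB absorbance was monitored kinetically.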
AmpC inh no detg – inhibitors of E. coli AmpC beta-lactamase without detergent. 330,000 compounds, 0.52% hits. Potency, µM (highest dose often 57.1 µM), inactives show at the top dose activity change, negative = inhibition, usual class: inhibitors. AmpC nitrocefin hydrolysis, absorbance 480 nm, 0.0001% Triton. P00811;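 also: plate controls were no compound for no effect and no enzyme for full effect; nearly all actives have a fitted effect of over 20% in size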
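20 mM phosphate pH 7.0 + 0.01% (detergent screen) or 0.0001% Triton X-100; 5.3 nM AmpC reagent; cpd preinc 15 min RT; nitrocefin (800 uM stock) to start; A480 q20 s × 4 min; Activity was normalised to no-enzyme and no-compound control wells.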
AMA1 RON2 block – inhibitors of Plasmodium falciparum AMA1-RON2 interaction; AlphaScreen AMA1-biotinylated RON2 peptide binding; AID 720542; Potency, µM (series often up to 58.2 µM), inactives show top-dose activity change, negative = inhibition, hits mostly inhibitors; 360,000 compounds, 0.2% hits;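 also: 0% = vehicle wells and -100% = peptide control; nearly all actives have a fitted effect of over 45% in size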
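AMA1 (3D7) with his tag at 25 nM final met compounds first, then biotinylated RON2 peptide at 25 nM; detection used donor plus acceptor beads, 10 µg/mL apiece, read by AlphaScreen after 30 min at room temperature.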
* marks the source's active call; other numbers are inactive results; ? = inconclusive; / = not tested or not shown; [ ] = another dose, or the depositor's remark. Unless noted, calls follow the shape of the dose curve; as a rule, active = well fitted curve in the direction sought with a large enough effect; inconclusive = small, poorly fitted or top-dose-only effect, or another doubt; inactive = no such curve, though single readings can be large; an effect the other way counts as inactive or inconclusive. Unless noted, % is scaled to controls: 0 for no effect and ±100 for the full control effect; potency is read from the fitted curve at half-maximal effect.

SMILES	AmpC inh detg	FMDV inh	Sm TGR inh	AmpC inh no detg	AMA1 RON2 block
COCCNC(=O)Cn1cnc2c(cnn2-c2ccc(C)cc2)c1=O	?	-7.5%	89.1µM*	-12.0%	-4.1%
COc1ccccc1/C=C(\C#N)c1nc(-c2cc3ccccc3oc2=O)cs1	10.8%	-1.2%	0.6%	/	/
Nc1nc(N2CCN(C(=O)c3ccco3)CC2)nc2ccc(Br)cc12	-17.4%	-14.6%	44.7µM*	-30.8%	-3.4%
CCCN1C(=O)CC(c2ccco2)Sc2ccccc21 (stereo not given)	-14.0%	3.4%	14.1µM*	-16.0%	-4.3%
O=C1C2C3C=CC(C3)C2C(=O)N1CNc1ccc(O)cc1 (stereo not given)	-10.6%	/	44.7µM*	-36.9%	/
CCCCCn1c(CCNC(=O)c2cccc(C)c2)nc2ccccc21	?	-18.2%	6.2%	/	/
COc1ccccc1NC(=O)CN1C(=O)CCS(=O)(=O)c2ccccc21	?	9.7%	?	-22.6%	9.6%
CCc1ccc(-c2nn(CC(=O)NC3CCCC3)c3c2cnc2ccc(C)cc23)cc1	20.4%	5.2%	-2.6%	/	/
Cn1c(C(=O)N2CCN(C(=O)c3ccco3)CC2)cc2c(=O)n3ccccc3nc21	9.1%	-19.9%	44.7µM*	1.8%	2.3%
S=c1nc(-c2ccccc2)n(CCCn2ccnc2)c2c1CCCC2	?	-23.4%	44.7µM*	-6.1%	14.9%
O=C(Cn1nc(Cc2cccnc2)c2ccccc2c1=O)Nc1cccc(C(F)(F)F)c1	0.4%	-12.3%	-1.9%	/	/
O=C(CSc1n[nH]c(=O)n1C1CC1)Nc1cc(Cl)ccc1Oc1ccccc1	?	14.1µM*	-10.8%	13.8%	-1.4%
Cc1cc(C)n(-c2ccc(C(=O)Nc3cc(S(=O)(=O)N(C)C)ccc3Cl)cc2)n1	1.5%	28.2µM*	5.0%	26.0%	-7.3%
COC(C(=O)NC1CCCCCCC1)c1ccccc1 (stereo not given)	-15.4%	-3.6%	3.1%	0.0%	-18.2%
CCOC(=O)c1c(C)c(-c2ccccc2)n(CC(=O)Nc2cc(C)cc(C)c2)c1C	16.8%	-18.3%	10.0%	/	/
COc1cc(=O)n2c(c1C(=O)NCc1ccco1)CCN(Cc1ccc(F)cc1Cl)CC2	/	-3.0%	/	/	/
COc1ccc(/C=N/OCC(=O)NC(c2ccccc2)c2ccccc2)cc1OC	?	7.08µM*	-2.4%	2.6%	-5.2%
CCOC(=O)N1CCN(C(=O)CS(=O)(=O)Cc2nc(-c3ccccc3F)oc2C)CC1	-12.1%	-20.6%	-29.7%	28.8%	17.4%
O=C(O)CSCC(=O)Nc1ccc(C2CCCCC2)cc1	2.1%	1.12µM*	1.2%	/	-6.3%
Cc1cc2cc(C(c3nnnn3C(C)(C)C)N(Cc3ccco3)CC3CCCO3)c(=O)[nH]c2cc1C (stereo not given)	-15.7%	-2.6%	?	8.7%	5.1%
Cc1ccc(/C=C/C(=O)O)cc1S(=O)(=O)NCc1ccco1	-6.7%	27.7%	31.6µM*	-8.7%	-9.8%
C#Cc1ccc([C@@H]2C=C(C(=O)O)O[C@H](OCc3ccc(CO)cc3)C2)cc1	-2.8%	-3.9%	35.5µM*	-24.4%	6.8%
Cc1c(Cl)cccc1NC(=O)Cn1nc(C(F)(F)F)c2c1CCC2	29.1%	-10.4%	0.7%	/	/
C/C(=C\c1ccc(C)o1)C(=O)c1c(C)cc(C)[nH]c1=O	6.3%	-7.5%	17.8µM*	-17.4%	-10.4%
CCCOc1cccc(C2C(C(=O)c3ccc(C)o3)=C(O)C(=O)N2c2nc(C)c(C(C)=O)s2)c1 (stereo not given)	4.4%	5.0%	35.5µM*	-29.0%	30.4%
SMILES	AmpC inh detg	FMDV inh	Sm TGR inh	AmpC inh no detg	AMA1 RON2 block
COc1cccc(N2CCN(C(=O)C3CCN(S(=O)(=O)c4cccc5nonc45)CC3)CC2)c1	-3.1%	0.0%	-6.9%	/	/
COc1ccc(CCN2C(=O)CC(Nc3ccc(N4CCOCC4)cc3)C2=O)cc1OC (stereo not given)	6.1%	?	20µM*	/	-10.5%
COc1ccc(OCC(=O)NC2CC(=O)N(c3cccc(OC)c3)C2)cc1 (stereo not given)	5.6%	-14.2%	56.4%	/	/
O=C(N/N=C/c1ccc([N+](=O)[O-])o1)C(O)c1ccccc1 (stereo not given)	8.3%	-3.7%	44.7µM*	-5.6%	34.3%
COc1ccc(-c2nnc(SCC(=O)N3CCC(C)CC3)o2)cc1	15.2%	3.0%	1.8%	/	/
Cc1c(N=C2C=C(Br)C(=O)C(Br)=C2)c(=O)n(-c2ccccc2)n1C	0.6%	1.8%	2.82µM*	-48.0%	?
CCCC/C(C)=N/NC(=O)CN(c1ccc(Br)cc1)S(=O)(=O)c1ccccc1	-7.3%	-11.4%	-14.4%	-38.2%	-14.8%
COc1ccc(CCNC(=O)CSc2nnnn2-c2cccc(C(C)=O)c2)cc1OC	-2.9%	-2.6%	1.6%	/	/
CCOC(=O)COc1ccc(/C=C2\C(=O)NC(=S)N(c3ccc(OC)cc3)C2=O)cc1OC	-17.2%	-20.8%	14.1µM*	-26.0%	-17.4%
CCOC(=O)c1cc(C)n(CCc2ccccc2)c1C	-13.9%	0.0%	1.4%	-31.2%	-3.3%
Cc1ccc(Cn2c(=O)n(Cc3ccc(C(=O)NC4CCN(Cc5ccccc5)CC4)cc3)c(=O)c3ccccc32)cc1	-2.5%	-10.9%	-2.5%	/	/
Cc1ccc(C)c(NC(=O)CSc2ncc3c(n2)-c2ccccc2N(Cc2ccccc2C)S3(=O)=O)c1	4.9%	-17.6%	4.6%	/	/
CCOC(=O)C1=C(C)N(c2ccc(OCC)cc2)C(=O)/C1=C\c1ccco1	-7.6%	-9.7%	17.8µM*	-11.9%	?
O=C(Nc1ccc(S(=O)(=O)N2CCOCC2)cc1)c1ccc([N+](=O)[O-])o1	3.3%	-14.4%	28.2µM*	-5.2%	0.5%
O=C1CC(SCc2nc3ccccc3[nH]2)C(=O)N1c1cccc(Cl)c1 (stereo not given)	?	3.4%	?	-47.0%	71.0%
O=C(CN1CC[C@@]2(O)CCCC[C@H]2[C@@H]1c1ccc(F)cc1)NCc1ccco1	3.9%	-9.0%	39.8µM*	38.0%	-16.9%
CCCN(CCC)c1nc(Cl)nc(NCc2ccco2)n1	-2.8%	?	-5.4%	0.159µM*	2.2%
O=C1c2cc(S(=O)(=O)NCCO)ccc2-c2ccc(S(=O)(=O)NCCO)cc21	-2.8%	-7.8%	6.7%	-13.3%	?
Cn1c2cc(Br)sc2c2cnn(Cc3c(F)cccc3F)c(=O)c21	7.3%	/	25.3%	-9.6%	/
O=C(N1CCOCC1)n1nnc2ccccc21	44.7µM*	-15.4%	25.6%	12.6µM*	-10.3%
CCOC(=O)C1CCN(C(c2ccccc2)c2c(O)cc(C)n(Cc3ccco3)c2=O)CC1 (stereo not given)	21.8%	-24.1%	8.91µM*	/	/
O=C(Nc1ccc2nsnc2c1)N1CCCCCC1	-5.1%	60.9%	-2.1%	-22.0%	5.4%
Oc1c(C(c2cccs2)N2CCN(c3ccccc3)CC2)ccc2cccnc12 (stereo not given)	-2.2%	/	0.708µM*	/	/
N#Cc1nc(COc2ccccc2)oc1NCCN1CCOCC1	?	25.4%	40.9%	13.0%	-0.6%
